Ten molecules from PubChem BioAssay AID1032 (The Scripps Research Institute Molecular Screening Center, 2008) can be followed below.

In all, about 200,000 compounds went through this assay and about 670 (0.34%) were called active. This is one part of a sample in which actives are shown more often than they occur. A number with no mark means an inactive call. Cut-off read from the data, not from the text of the source: active = activation above about 22%; inactive = the rest.

This experiment deals with Peroxisome proliferator-activated receptor gamma (Homo sapiens) (UniProt P37231). Nature of the experiment: compounds enhancing SRC-2 coactivator binding to PPARgamma – biochemical, HTS, primary screen (AID 1032).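 Note: 0% = vehicle and 100% = reference agonist.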 The following applies: PPARgamma LBD-SRC-2 recruitment, at 8 µM, hits give high values.
Peroxisome proliferator-activated receptor gamma (Homo sapiens), sequence (P37231 whole entry, looked up, the tested form may be a part): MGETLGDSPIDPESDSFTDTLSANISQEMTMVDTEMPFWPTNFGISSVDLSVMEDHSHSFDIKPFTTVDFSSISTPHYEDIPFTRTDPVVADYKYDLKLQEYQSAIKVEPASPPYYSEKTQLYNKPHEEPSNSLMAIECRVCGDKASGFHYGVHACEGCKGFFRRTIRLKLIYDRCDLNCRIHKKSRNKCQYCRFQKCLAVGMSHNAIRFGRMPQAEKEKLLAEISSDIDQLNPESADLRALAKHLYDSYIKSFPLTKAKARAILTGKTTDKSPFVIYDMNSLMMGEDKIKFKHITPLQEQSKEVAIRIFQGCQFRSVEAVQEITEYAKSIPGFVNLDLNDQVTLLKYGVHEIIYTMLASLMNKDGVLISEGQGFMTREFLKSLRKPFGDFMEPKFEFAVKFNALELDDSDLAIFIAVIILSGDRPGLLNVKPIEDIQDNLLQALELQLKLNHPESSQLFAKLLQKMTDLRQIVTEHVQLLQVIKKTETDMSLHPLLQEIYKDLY
As for `COc1cc(-n2c(=S)[nH]c3ccc(C)cc3c2=O)c(Cl)cc1Cl`, the activation was 24.8% (active). With `CSC1=NP(=S)(SC)N(C)c2nc3n(c21)CCC3` (stereo not given), the activation is 76.2% (active). Take `O=C(Cc1ccccc1[N+](=O)[O-])N1CCN(Cc2ccc3c(c2)OCO3)CC1`: the activation was 0.02%. `Cc1cccc2c(CCN)c[nH]c12`: the activation is 0.78%. Consider `CC(C)CN1CCN(Cc2ccccc2C(F)(F)F)CC1CCO` (stereo not given), for which the activation is -9.41%. As for `CCN1CCN(c2ccc([N+](=O)[O-])cc2C#N)CC1`, the activation was 6.97%. In the case of `CN(C)/C=C(\C=[N+](C)C)c1[nH]ncc1[N+](=O)[O-]`, the activation was 3.67%. With `Cc1ccsc1C(=O)C1CCCN(Cc2ccc(O)cc2)C1` (stereo not given), the activation was 4.16%.

As to `COc1ccc(CN2C(=O)NC(=O)/C(=C\c3ccc(OC)c(OC)c3OC)C2=O)cc1`, the activation was 11%.

With `O=C1NC(=O)N(c2ccccc2)C(=O)/C1=C/c1ccc([N+](=O)[O-])s1`, the activation is 0.92%.
